According to PubChem BioAssay AID1159580 (chemical genetic matrix, 2015):
The campaign covered roughly 5,500 compounds. About 2,000 (36%) were called active. Inconclusive results (about 18%) are left out. Cut-off read from the data, not from the text of the source: active = normalized growth mostly below about 0.91 (no sharp cut-off); inconclusive = no clear call, values can overlap the other calls; inactive = mostly above about 0.92. This is one part of the list.

Assay: chemical genetic growth profiling, strain panel (AID 1159580);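 note: tested at 20 µM; growth read once vehicle control cultures reached saturation at 30 °C; 1 = growth at the plate median or of vehicle wells; lower values mean less growth of the strain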
Conditions: growth OD

Measured: normalized growth

CCC(C)C(=O)OC1[C@@H]2CC3=C4CC(=O)O[C@@H](c5ccoc5)[C@]4(C)CCC3[C@@](C)(C2=O)[C@@H](CC(=O)OC)C1(C)C (stereo partly specified)
inactive: S. cerevisiae deletion strains, locus YJL187C, strain SWE1, active compounds read low 1.01 | S. cerevisiae deletion strains, locus YJR066W, strain TOR1, active compounds read low 0.91 | S. cerevisiae deletion strains, locus YJR075W, strain HOC1, active compounds read low 1.01 | S. cerevisiae deletion strains, locus YKL009W, strain mrt4, active compounds read low 0.965 | S. cerevisiae deletion strains, locus YKL068W, active compounds read low 0.999 | S. cerevisiae deletion strains, locus YKL085W, strain MDH1 (second series), active compounds read low 0.988 | S. cerevisiae deletion strains, locus YKL085W, strain MDH1, active compounds read low 0.988 | S. cerevisiae deletion strains, locus YKL160W, strain elf1, active compounds read low 1.01 | S. cerevisiae deletion strains, locus YKR001C, strain vps1, active compounds read low 1.01 | S. cerevisiae deletion strains, locus YKR026C, strain gcn3, active compounds read low 1.01 | S. cerevisiae deletion strains, locus YKR091W, strain srl3, active compounds read low 1 | S. cerevisiae deletion strains, locus YLL001W, strain dnm1, active compounds read low 1.01 | S. cerevisiae deletion strains, locus YLL026W, active compounds read low 1 | S. cerevisiae deletion strains, locus YLL041C, strain sdh2, active compounds read low 1.01 | S. cerevisiae deletion strains, locus YLR027C, strain aat2, active compounds read low 1.02 | S. cerevisiae deletion strains, locus YLR039C, strain RIC1, active compounds read low 0.974 | S. cerevisiae deletion strains, locus YLR058C, strain SHM2, active compounds read low 1.01 | S. cerevisiae deletion strains, locus YLR102C, strain apc9, active compounds read low 1 | S. cerevisiae deletion strains, locus YLR113W, strain HOG1, active compounds read low 1.03 | S. cerevisiae deletion strains, locus YLR221C, strain rsa3, active compounds read low 0.998 | S. cerevisiae deletion strains, locus YLR258W, strain gsy2, active compounds read low 1.01 | S. cerevisiae deletion strains, locus YLR262C, strain YPT6 (second series), active compounds read low 0.947 | S. cerevisiae deletion strains, locus YLR268W, strain sec22, active compounds read low 0.989 | S. cerevisiae deletion strains, locus YLR320W, strain mms22, active compounds read low 1.01 | S. cerevisiae deletion strains, locus YLR342W, strain FKS1 (second series), active compounds read low 1 | S. cerevisiae deletion strains, locus YLR342W, strain FKS1, active compounds read low 1 | S. cerevisiae deletion strains, locus YLR357W, strain rsc2, active compounds read low 0.991 | S. cerevisiae deletion strains, locus YLR370C, strain arc18, active compounds read low 1.01 | S. cerevisiae deletion strains, locus YLR371W, strain rom2, active compounds read low 1 | S. cerevisiae deletion strains, locus YLR384C, strain iki3, active compounds read low 1.02 | S. cerevisiae deletion strains, locus YLR418C, strain cdc73, active compounds read low 1.04 | S. cerevisiae deletion strains, locus YML016C, strain PPZ1, active compounds read low 0.997 | S. cerevisiae deletion strains, locus YML032C, strain rad52, active compounds read low 1.01 | S. cerevisiae deletion strains, locus YML120C, strain ndi1, active compounds read low 1 | S. cerevisiae deletion strains, locus YML124C, strain tub3, active compounds read low 1.01 | S. cerevisiae deletion strains, locus YMR058W, strain fet3, active compounds read low 1.01 | S. cerevisiae deletion strains, locus YMR078C, strain ctf18, active compounds read low 1.01 | S. cerevisiae deletion strains, locus YMR125W, strain sto1, active compounds read low 1 | S. cerevisiae deletion strains, locus YMR129W, active compounds read low 1.01 | S. cerevisiae deletion strains, locus YMR205C, strain PFK2, active compounds read low 1 | S. cerevisiae deletion strains, locus YMR223W, strain ubp8, active compounds read low 1 | S. cerevisiae deletion strains, locus YMR231W, strain pep5, active compounds read low 0.973 | S. cerevisiae deletion strains, locus YMR307W, strain GAS1, active compounds read low 1.05 | S. cerevisiae deletion strains, locus YNL067W, strain RPL9B, active compounds read low 1.03 | S. cerevisiae deletion strains, locus YNL071W, strain lat1, active compounds read low 1.01 | S. cerevisiae deletion strains, locus YNL128W, strain TEP1, active compounds read low 0.995 | S. cerevisiae deletion strains, locus YNL183C, strain NPR1, active compounds read low 0.927 | S. cerevisiae deletion strains, locus YNL209W, strain ssb2, active compounds read low 1 | S. cerevisiae deletion strains, locus YNL233W, strain BNI4, active compounds read low 0.995 | S. cerevisiae deletion strains, locus YNL248C, strain rpa49, active compounds read low 1 | S. cerevisiae deletion strains, locus YNL250W, strain rad50, active compounds read low 1.03 | S. cerevisiae deletion strains, locus YNL271C, strain bni1, active compounds read low 1 | S. cerevisiae deletion strains, locus YNL298W, strain CLA4, active compounds read low 1.02 | S. cerevisiae deletion strains, locus YNL307C, strain MCK1, active compounds read low 1 | S. cerevisiae deletion strains, locus YNL322C, strain KRE1 (second series), active compounds read low 0.999 | S. cerevisiae deletion strains, locus YNR049C, strain mso1, active compounds read low 1.01 | S. cerevisiae deletion strains, locus YNR052C, strain pop2, active compounds read low 1.01 | S. cerevisiae deletion strains, locus YOL012C, strain htz1 1.11 | S. cerevisiae deletion strains, locus YOL147C, strain pex11, active compounds read low 1 | S. cerevisiae deletion strains, locus YOR001W, strain rrp6, active compounds read low 1.01 | S. cerevisiae deletion strains, locus YOR061W, strain CKA2, active compounds read low 0.995 | S. cerevisiae deletion strains, locus YOR069W, strain VPS5, active compounds read low 1.01 | S. cerevisiae deletion strains, locus YOR070C, strain gyp1, active compounds read low 1.01 | S. cerevisiae deletion strains, locus YOR080W, strain dia2, active compounds read low 0.996 | S. cerevisiae deletion strains, locus YOR083W, strain WHI5, active compounds read low 1 | S. cerevisiae deletion strains, locus YOR106W, strain vam3, active compounds read low 1.02 | S. cerevisiae deletion strains, locus YOR136W, strain idh2, active compounds read low 0.994 | S. cerevisiae deletion strains, locus YOR144C, strain elg1, active compounds read low 1.01 | S. cerevisiae deletion strains, locus YOR184W, strain ser1, active compounds read low 0.983 | S. cerevisiae deletion strains, locus YOR231W, strain MKK1, active compounds read low 0.973 | S. cerevisiae deletion strains, locus YOR265W, strain rbl2, active compounds read low 0.999 | S. cerevisiae deletion strains, locus YOR270C, strain vph1, active compounds read low 1.03 | S. cerevisiae deletion strains, locus YOR290C, strain snf2, active compounds read low 0.978 | S. cerevisiae deletion strains, locus YOR316C, strain cot1, active compounds read low 1 | S. cerevisiae deletion strains, locus YPL051W, strain arl3, active compounds read low 1 | S. cerevisiae deletion strains, locus YPL078C, strain atp4, active compounds read low 1.04 | S. cerevisiae deletion strains, locus YPL106C, strain sse1, active compounds read low 1.01 | S. cerevisiae deletion strains, locus YPL240C, strain hsp82, active compounds read low 1 | S. cerevisiae deletion strains, locus YPL241C, strain CIN2, active compounds read low 0.998 | S. cerevisiae deletion strains, locus YPL256C, strain CLN2, active compounds read low 0.943 | S. cerevisiae deletion strains, locus YPR119W, strain clb2, active compounds read low 1.01 | S. cerevisiae deletion strains, locus YPR141C, strain kar3, active compounds read low 1.01 | S. cerevisiae deletion strains, locus YPR163C, strain tif3, active compounds read low 1 | S. cerevisiae deletion strains, locus YPR167C, strain met16, active compounds read low 0.995 | S. cerevisiae deletion strains, strain wtn01, active compounds read low 0.993 | S. cerevisiae strains, strain wild type, active compounds read low 0.978
